Laboratory results: PubChem BioAssay AID1259343 (VanderVen Lab, College of Veterinary Medicine, Cornell …, 2017)
Among all 6,200 compounds or so, about 2,900 (47%) were called active. So high a share suggests a set chosen from earlier hits. Some of the results follow. Values without a mark were called inactive. Cut-off read from the data, not from the text of the source: active = inhibition above about 50%; inactive = the rest.

Test: Mycobacterium tuberculosis growth inhibition, primary screen (AID 1259343)
Settings: inhibition: at 10 µM, hits give high values; outcome: 10 uM

Structure (SMILES)	inhibition
O=C(c1cc(F)cc(F)c1)N1CCOC(COc2cccc(C(F)(F)F)c2)C1 (stereo not given)	84.5% (active)
CN(Cc1nc(Cc2ccccc2Cl)no1)C1CCCCC1	65.6% (active)
Cc1cc(=O)[nH]c(-n2nc(C)cc2NC(=O)Cc2cccs2)n1	101% (active)
O=C(NNc1ccccc1)C(O)C(O)C(=O)NNc1ccccc1 (stereo not given)	83.3% (active)
O=C(Nc1ccc(-c2cscn2)cc1)C1CCCN(Cc2ccon2)C1 (stereo not given)	inactive
Cc1ccc(-n2cc(-c3ccccc3)c3c(NCCCO)ncnc32)cc1Cl	inactive
C=CCNc1nc(-c2cc(F)ccc2F)cs1	45.9%
CN(Cc1ccc(Cl)s1)S(=O)(=O)c1ccc(Cl)cc1	73.6% (active)
CC(C)C1=CC2=CC[C@H]3[C@](C)(CO)CCC[C@]3(C)C2CC1 (stereo not given in full)	82.5% (active)
O=C(Nc1ccccc1Cl)c1csc2c1CCCC2	50%
CCN(CC)c1ccc(/C=C2\SC(=S)N(NC(=O)c3ccc(OC)cc3)C2=O)cc1	8.8%
COc1ccccc1-c1cc(=O)c2cccc(OC)c2o1	-0.59%
Cc1ccc(C(C)NC(=O)CN(C(=O)Cn2cnc(C)c2C)C(C)c2ccc(C)c(C)c2)cc1C (stereo not given)	37.8%
COc1cccc(-c2ccc(NC(=O)C3CCCN(Cc4cnc(N(C)C)s4)C3)cc2)c1 (stereo not given)	48.7%
CC1=CCCC(C)(C)C1C=CC(C)=NNc1nc2ccccc2[nH]1 (stereo not given)	36.3%
O=C(O)c1cccc2cccc(-c3cccc4cccc(C(=O)O)c34)c12	37%
Cc1ccc(OCC2CN(C(=O)COc3ccccc3C)CCO2)cc1 (stereo not given)	75.9% (active)
Cn1cccc1C1CCCCCN1C(=O)c1ccc(NC2CC2)nc1 (stereo not given)	-11.4%
CN(CCC1CCCCO1)c1nncc(-c2ccccc2)n1 (stereo not given)	52.4% (active)
CC1(C)OC(=O)C(=C2C3C4CC5C2C2C3CC4C52)C(=O)O1 (stereo not given)	35.6%
COc1cccc(OC)c1OCCCOc1ccc(C)cc1Cl	47.8%
CC(Cl)C(=O)N1CCC(Cc2ccc(C(F)(F)F)cc2)CC1 (stereo not given)	90.3% (active)

Structure (SMILES)	inhibition
O=[N+]([O-])c1cccnc1Oc1ccc(Oc2ccccc2)cc1	94.5% (active)
O=c1c(O)cccc2cc(O)c(O)c(O)c12	64.6% (active)
Fc1ccccc1-n1cc(-c2ccnc(NC3CCC3)n2)cn1	20.1%
O=C(Nc1cccc(-c2cscn2)c1)C1CCN(Cc2cccc(-c3ccco3)c2)CC1	86.2% (active)
CC(C)N1CCc2c(sc(NC(=O)C3CC3)c2-c2nc3ccccc3s2)C1	0.31%
NC(=S)c1cccc(Br)c1	22.8%
CN(Cc1ccoc1)C(=O)c1cn(Cc2cccc(C(F)(F)F)c2)nn1	14.9%
Cc1ccc(COc2ccc3c(C4CC4)noc3n2)cc1	46.7%
O=C(COc1ccc(Cl)cc1)N1CCC(c2nc(-c3ccc(Cl)cc3F)no2)CC1	64.9% (active)
O=C(CCC(F)(F)F)N1CCC(CO)(CCc2ccccc2)CC1	25.8%
Cc1nc(-c2ccc(Oc3ccc(C(F)(F)F)cn3)cc2)no1	89.7% (active)
Cc1ccc(/C=N\Nc2nc(-c3ccc4c(c3)OCCO4)cs2)cc1	-51.4%
CCOC(=O)c1nn(-c2ccccc2)c(=O)cc1NC(=O)c1ccc(C(C)(C)C)cc1	-13.4%
C=C1/C(=N\OC(=O)Nc2ccc(C)cc2)CC2CC1C2(C)C (stereo not given)	86.8% (active)
N#Cc1cccc(S(=O)(=O)Oc2ccc(F)c(F)c2)c1	100% (active)
COc1ccc(NC(=O)c2csc(C)n2)cc1Cl	-17.7%
CS(=O)(=O)c1nc(-c2cccs2)cc(C(F)(F)F)n1	101% (active)
Cc1nc(N2CCCCC2)c2c3c(sc2n1)CC(C)CC3 (stereo not given)	-32.2%
FC(F)(F)C1CCCN(c2nsc3ccccc23)C1 (stereo not given)	101% (active)
Cc1ccc(CC2CC(=O)N(C3CCCCC3)C2=O)cc1 (stereo not given)	36.3%
Cc1ccc(-c2csc(NC(=O)c3c(C)noc3C)n2)s1	24.1%
COc1c(F)c(F)c(C(=O)C2C(=O)C=C(c3c(F)c(F)c(OC)c(F)c3F)OC2=O)c(F)c1F (stereo not given)	36.4%

Structure (SMILES)	inhibition
O[C@@H]1CNCC[C@H]1CNCc1cccc(Oc2cccc(C(F)(F)F)c2)c1	9.4%
O=C(c1ccc([N+](=O)[O-])cc1)N1CCN(c2nc(-c3ccccc3)c3cc(Cl)ccc3n2)CC1	68% (active)
c1csc(-c2noc(CN3CCCC(c4nc5ccccc5o4)C3)n2)c1 (stereo not given)	inactive
CC(NC(=O)CC1C=CCC1)c1ccc(C(F)(F)F)cc1 (stereo not given)	12.8%
COc1ccc(N=C(Nc2ccc(OC)cc2)SC)cc1	74.3% (active)
COc1ccc(C(=O)Nc2cc(C)nn2-c2nc(C)c(C)c(=O)[nH]2)c(OC)c1	26.6%
Cc1ccc(OCC(=O)NC2CCCC(C)C2C)cc1 (stereo not given)	60% (active)
CC(C)c1ccc2[nH]c3c(c2c1)CCC/C3=N\N=C/c1ccncc1	78.2% (active)
Clc1cccc(Cl)c1CSc1nnc(-c2ccc3c(c2)OCO3)o1	63.3% (active)
Clc1ccc(OCCOCCOc2ccc(Cl)cc2)cc1	21.3%
CCOC(=O)C1(CCOc2ccccc2)CCN(Cc2cccc(-n3cccn3)c2)CC1	31.7%
CC(=O)Nc1nc(-c2ccc(C)cc2)c(-c2ccccc2)s1	86% (active)
CN(C)N=CC=C1CCC(=Cc2ccc(C(F)(F)F)cc2)C1=O	8.26%
CCc1nnc(CNc2ccc3c(c2)OC(F)(F)O3)o1	32.3%
CC(NCc1nnc(-c2cccc(Br)c2)o1)c1cccc(F)c1 (stereo not given)	-7.48%
Cc1ccc(C(=O)N2CCC(c3ccc(F)cc3)CC2)s1	33.5%
CC(C)c1ncc(CN2CCCC(CCc3cccc(C(F)(F)F)c3)C2)cn1 (stereo not given)	93.2% (active)
N#Cc1cccc(NC(=O)c2cc(Cl)c3c(c2)OCCCO3)c1	56.4% (active)
CCOC(=O)c1cc([N+](=O)[O-])nn1Cc1ccc(Cl)c(Cl)c1	19.4%
CC(C)(C)N=C1NN=C(c2c[nH]c3ccccc23)CS1	-10%
CC(C)CCn1c(N2CCCCC2)nc2c1c(=O)n(C)c(=O)n2C	-32.3%
